Measurements as given in PubChem BioAssay (NCI).
Compounds without any hit were thinned out: in the full panel of roughly 83,000, 20% have a hit.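 Activity criterion: percent growth below 10, measured after cells in 96-well plates were exposed to a single compound concentration for 48 hours.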 Values without a mark were called inactive. Calls of active or inactive are those of the source.

Experiments:
Assay in all cases: NCI-60 one-dose screen, 48 h (100 = growth as untreated, 0 = no growth, -100 = all killed)
Details in all cases: 10 µM unless noted
HCT-15 colon = tested on: HCT-15 colon
HT29 colon = tested on: HT29 colon
SNB-75 CNS = tested on: SNB-75 CNS
SNB-19 CNS = tested on: SNB-19 CNS
U251 CNS = tested on: U251 CNS
PC-3 prostate = tested on: PC-3 prostate
SK-MEL-5 melanoma = tested on: SK-MEL-5 melanoma
UACC-62 melanoma = tested on: UACC-62 melanoma
LOX IMVI melanoma = tested on: LOX IMVI melanoma
SK-MEL-28 melanoma = tested on: SK-MEL-28 melanoma

| SMILES | growth (HCT-15 colon) | growth (HT29 colon) | growth (SNB-75 CNS) | growth (SNB-19 CNS) | growth (U251 CNS) | growth (PC-3 prostate) | growth (SK-MEL-5 melanoma) | growth (UACC-62 melanoma) | growth (LOX IMVI melanoma) | growth (SK-MEL-28 melanoma) |
| --- | --- | --- | --- | --- | --- | --- | --- | --- | --- | --- |
| Cc1[nH]n(C(=S)Nc2nc3cc(Cl)c(F)cc3s2)c(=O)c1N=Nc1ccc(F)c(Cl)c1 | 101% | 112% | 86% | 89.7% | 95.9% | 98.1% | 93.1% | 92.8% | 99% | – |
| CCNc1nnc(COc2ccc(CNC(=O)CCCC/C=C/C(C)C)cc2OC)o1 | 96.9% | 105% | 86.2% | 104% | 98.3% | 104% | 102% | 95% | 93.2% | – |
| CCCC[N+](C)(N)CCCC | 98% | 101% | 93.3% | 104% | 106% | 90.5% | 108% | 105% | 87.3% | – |
| COC(=O)c1ccc2[nH]c(O)c(C(=Nc3ccc(N(C)C(=O)CN4CCN(C)CC4)cc3)c3ccc(CCO)cc3)c2c1 | 82.1% | 43.8% | 18.1% | 31.4% | 31.3% | 56.4% | 50% | 73.7% | 37.5% | – |
| CC1Cc2cc(F)ccc2-n2cccc21 (stereo not given) | 95% | 106% | 96.1% | 121% | 102% | 98.2% | 109% | 110% | 91.7% | – |
| CC(C)(C)C(=O)OCOP(=O)(OCOC(=O)C(C)(C)C)C1CC(O)N(O)C1=O (stereo not given) | 34.7% | 6.67% (active) | 51.2% | 16.1% | 6.74% (active) | 58.9% | 58.4% | 9.68% (active) | 30.4% | – |
| Clc1ccc(N/N=C(/c2ccccc2)c2ccccn2)nc1 | 16.2% | 36.1% | 43.4% | 60.1% | 42.1% | 35.5% | 25.3% | 32.5% | 21.5% | 51.9% |
| CCOC(=O)c1ccc2n1CCCc1cnc(NC(C)=O)nc1-2 | 107% | 106% | 85.5% | 99.7% | 102% | 93.1% | 100% | 93.9% | 99.7% | – |
| CC[C@H](Nc1ncnc2nc[nH]c12)c1nc2cccc(NCc3ccc(C(=O)NO)o3)c2c(=O)n1-c1ccccc1 | 103% | 91.3% | 71.6% | 99.7% | 107% | 93.3% | 101% | 92.6% | 95.4% | – |
| C[C@@H](c1ccc2c(c1)[nH]c1ccc(Cl)cc12)c1nc2ccccc2[nH]1 | 96% | 98% | 62.4% | 92% | 98.4% | 91.3% | 95.3% | 85.9% | – | – |
| COc1cc(CCNc2cnc3cc(N)cc(N)c3n2)cc(OC)c1 | 104% | 100% | 98.8% | 111% | 104% | 118% | 103% | 109% | 108% | 61% |
| CC1(C)CC(=O)C2=C(C1)Oc1nc(N)c(C#N)c(N)c1C2c1ccc(F)cc1 (stereo not given) | 123% | 99.6% | 101% | 113% | 107% | 113% | 91.6% | 85.6% | 96.6% | 110% |
| C/C=C(/C)C(=O)OC1C=C(CO)C(=O)C(OC(=O)/C(C)=C\C)C1C(C)C (stereo not given) | -49.3% (active) | -65.6% (active) | -43.4% (active) | -54% (active) | -73.8% (active) | -54.1% (active) | -99.3% (active) | -84.7% (active) | -92.5% (active) | -92.6% (active) |
| COc1cc(-c2nn(-c3ccc(NC(=O)c4ccc(Cl)c(C(F)(F)F)c4)cc3)cc2-c2ccncc2)ccc1Cl | -44.1% (active) | -75.5% (active) | -7.6% (active) | 32.9% | 22.2% | 2.37% (active) | -93.3% (active) | -0.867% (active) | 21.6% | 35.7% |
| CCCCCCCCCCN1CC2CCCCC2C1 (stereo not given) | 35% | 19.8% | 66.3% | 79.7% | 53.4% | 48.4% | 49% | 89.4% | 47.1% | 90.6% |
| COc1cc(-c2nc3c(c(C)nc4c3nnn4-c3ccccc3)c(=O)o2)cc(OC)c1OC | 113% | 115% | 89.6% | 110% | 111% | 104% | 106% | 102% | 101% | 101% |
| Cc1sc(NC(=O)c2ccc(C(C)(C)C)cc2)c(C(=O)O)c1C | 45.9% | 82% | 85.5% | 51% | 17% | 53.7% | 73.3% | 98.4% | 68.9% | 110% |
| N=C(N)N=Nc1ccc(NN=C(N)N)cc1 | 102% | 91.1% | 76.4% | 94.2% | 91.8% | 45.9% | 94% | 90.8% | 96.4% | 103% |
| O=C1C(=O)c2ccccc2C(O)=C1CCCc1ccc(C2CCCC2)cc1 | 19.6% | 34.7% | 39.9% | 40.9% | 29.2% | 35.6% | 15.6% | 40.7% | 1.77% (active) | 53.1% |
| O=C(CN1C(=O)NC(c2ccccc2)(c2ccccc2)C1=O)c1ccc(N2CCCC2)cc1 | 64.7% | 65.3% | 77.8% | 90.7% | 76.6% | 71.8% | 70.8% | 89.5% | 74.2% | 73.9% |
| O=S(=O)(O)CCI | 108% | 116% | 98% | 102% | 110% | 95.7% | 91.2% | 101% | 97.8% | 113% |
| COc1ccc(/C=C(/C(=O)N2CCCCC2)c2cc(OC)c(OC)c(OC)c2)cc1 | 26.8% | 5.67% (active) | -15.6% (active) | 32% | 26% | 12.4% | 26.8% | 36.5% | 36.5% | 54.1% |
| COc1ccc2sc(-n3nc4nc5n(c(=O)c4c3N)-c3ccccc3Sc3ccccc3-5)nc2c1 | 82.6% | 73.6% | 73.8% | 79.7% | 82.2% | 48.7% | 41.1% | 64.1% | 79.8% | 92.6% |
| Nc1cc(N)c2nc(NCCc3ccc(Cl)c(Cl)c3)cnc2c1 | 90% | 41.7% | 57.9% | 66% | 7.5% (active) | 43.9% | 37.2% | 33.7% | 39.7% | 104% |
| CCS(=O)(=O)N[C@@H]1O[C@H](COC(C)=O)C(OC(C)=O)[C@H](OC(C)=O)C1OC(C)=O (stereo not given in full) | 93.8% | 102% | 93.9% | 115% | 97.7% | 102% | 105% | 110% | 92.8% | 108% |
| c1ccc(-c2cn3ccnc3c(-c3ccc4ncn(C5CCCCC5)c4c3)n2)cc1 | 48.4% | 51.7% | 55.6% | 77.1% | 62.7% | 7.96% (active) | 63.5% | 34.4% | 60.4% | 82% |
| COc1cc2c(c(OC)c1OC)C(=O)CC(c1cccc(C(=O)Nc3cccc(Br)c3)c1)O2 (stereo not given) | 72.1% | 82.3% | 75.4% | 76.4% | 81.8% | 59.1% | 72.9% | 58.4% | 90% | 91.9% |
| CCCCCCN(CCCCCC)CCC(=O)Nc1ccc(S(=O)(=O)c2ccc(NC(=O)CCN(CCCCCC)CCCCCC)cc2)cc1 | 72.9% | 29.9% | 71.3% | 88% | 88.4% | 76.6% | 90% | 91.3% | 76.5% | 91.9% |
